Out of some 4,100 compounds screened, about 1,600 (39%) were called active. About 25% were inconclusive and are not listed. The call rests on the fitted dose curve; in most records, active means well fitted inhibition curve with a large enough effect; inconclusive means small, poorly fitted or top-dose-only effect; inactive means no such curve, though single readings can be large or run the other way. Some of the results follow.
assay: qHTS Validation assay for Inhibitors of Plasmodium falciparum Dd2 growth in vitro; further: nearly all actives have a fitted effect of over 70% in size; settings: P. falciparum Dd2 in RBCs, SYBR Green growth, 72 h; series mostly up to 28.7 µM; activity change, negative = inhibition: at the top concentration
Procedure, shortened: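 P. falciparum Dd2-infected red blood cells (2.5% hematocrit, 0.3% parasitemia) grown 72 h at 37 °C under 5% O2 with compounds in a titration, 29 uM to 0.5 nM final. Growth read as SYBR Green-1 fluorescence after ~16 h lysis; artesunate 300 nM as positive control.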
On the % scale 0 is the no-effect control and ±100 the full control effect; potency means the concentration at half of the fitted maximal effect.

SMILES	activity change, negative = inhibition	Potency
CCN(CC)C(=O)C[C@@H]1c2nc(NC(=O)c3cccc(F)c3)sc2C[C@@H]2[C@](C)(CO)[C@H](O)CC[C@]21C	–	9.44 µM (active)
COc1ccc(NC(=O)c2cccc3c2CCN3C(=O)Nc2ccc(F)cc2)c(C)c1	-18.7% (inactive)	–
COc1cccc(-c2nc(-c3c(C)noc3C)cc3c2cc(C)n3CCN(C)C)c1	–	17.2 µM (active)
c1ccc(-c2noc(-c3ccn4c(CN5CCSCC5)nnc4c3)n2)cc1	4.68% (inactive)	–
O=C(c1cccs1)N1CCC(O)(c2ccccc2)[C@H](N2CCCC2)C1 (some centres not stated)	–	9.44 µM (active)
CN(Cc1ccc(-n2cccn2)cc1)CC1CCN(CCc2ccc(F)cc2)CC1	–	10.6 µM (active)
CC1=C[C@@H](CNCCN(C)C)[C@H](C(C)C)C[C@H]1Cc1nnc(C(C)(C)C)o1	–	15.3 µM (active)
COc1cccc(CNc2ccc3c(c2)nc(C)n3C)c1OC	33.3% (inactive)	–
Cc1ccccc1CNC(=O)CC1C(=O)NCCN1Cc1c(F)cccc1Cl (configuration not stated)	2.91% (inactive)	–
O=C(N[C@H](c1ccccn1)C1CC(O)C1)c1cc(=O)n(-c2ccccc2)[nH]1 (some centres not stated)	–	9.44 µM (active)
CCO[C@@H]1OC(C(=O)N2CCN(Cc3ccc4c(c3)OCO4)CC2)=C[C@H](c2cn(C(C)=O)c3ccccc23)[C@H]1CCCO	–	9.44 µM (active)
O=C([C@@H]1C[C@H](Oc2cccnc2)CN1C(=O)NCCc1ccccc1)N1CCOCC1	22.2% (inactive)	–
COc1cc(NC(=O)CSc2nc3nc(C)c(Cc4ccc(C)cc4)c(C)n3n2)cc(OC)c1	-10.1% (inactive)	–
CCOc1cc2[nH]c(=O)n(Cc3ccc(C(=O)N4CCN(c5cccc(Cl)c5)CC4)cc3)c(=O)c2cc1OCC	23.4% (inactive)	–
CCC(=O)N1CCc2cc(S(=O)(=O)CCC(=O)NCc3ccc(OC)cc3)ccc21	26.3% (inactive)	–
CCCSc1ccc([C@H]2N[C@@](Cc3ccccc3)(C(=O)OC)[C@H]3C(=O)N(CC)C(=O)[C@@H]23)cc1	–	5.31 µM (active)
Nc1nc(C2CC(NC(=O)c3csc4c3CCCC4)C2)cc(=O)[nH]1 (configuration not stated)	19.5% (inactive)	–
O=C(O)CCC(=O)Nc1ccc(-n2ccc(C(F)(F)F)n2)cc1	57% (inactive)	–
Cc1nn2c(c1-c1ccccc1[S+](C)(=O)[O-])N(CCC(C)C)CCC2	–	9.68 µM (active)
CCOC(=O)c1noc2nc(C)n(CC(=O)NC(C)CC)c(=O)c12 (configuration not stated)	15.7% (inactive)	–
CCOc1ccc2nc(C)cc(Nc3ccc4c(c3)OCCO4)c2c1	–	6.68 µM (active)
CN(Cc1cc(-c2cccnc2)no1)C(=O)C1COc2ccccc2C1 (configuration not stated)	23.1% (inactive)	–
CCOc1ccc(-c2cn3c(n2)sc2cc(C(=O)NC(C)C45CC6CC(CC(C6)C4)C5)ccc23)cc1 (configuration not stated)	–	5.96 µM (active)
CC(=O)N1CCc2cc(Br)cc(S(=O)(=O)N3CCCCC3)c21	–	5.96 µM (active)
CC(C)c1ccc(OCC(=O)NC2CCCC2)cc1	-28.4% (inactive)	–

SMILES	activity change, negative = inhibition	Potency
O=C(N[C@@H]1CN(c2ncccn2)C[C@H]1CO)c1cc2ccccc2[nH]1	13% (inactive)	–
COCCCn1c(=N)c(C(=O)NCC2CCCO2)cc2c(=O)n3cc(C)ccc3nc21 (configuration not stated)	20.7% (inactive)	–
COc1ccccc1N1CCN([C@H]2[C@@H]3OC[C@@H](O3)[C@@H](NCc3ccc(-c4ccccc4)cc3)[C@@H]2O)CC1	–	15 µM (active)
COc1ccc(CCc2nc3nccc(-c4ccc5c(c4)OCCCO5)n3n2)cc1OC	-25.8% (inactive)	–
O=C(CCc1cc(Cl)no1)N1CCc2nc3cc(-c4ccccc4)[nH]n3c(=O)c2C1	-14.8% (inactive)	–
CC(C)(C)n1nnnc1C(c1cccnc1)N(Cc1ccccc1)Cc1ccco1 (configuration not stated)	–	5.31 µM (active)
CN(C)c1nc2c(c(=O)[nH]1)CCN(Cc1ccccc1Br)CC2	–	9.44 µM (active)
Cc1cc(=O)n(CC(=O)Nc2ccccc2F)c(N2CCc3ccccc3C2)n1	-14.7% (inactive)	–
O=C(Cn1c(=O)c2cccn2c2cccnc21)NCc1ccccc1F	21.9% (inactive)	–
CCCOc1cccc(C2c3c(oc4cc(C)c(C)cc4c3=O)C(=O)N2CCCN2CCOCC2)c1 (configuration not stated)	–	13.3 µM (active)
CCCCC(CC)CNC(=O)CCCCCn1c(=O)[nH]c2ccsc2c1=O (configuration not stated)	-7.19% (inactive)	–
O=C(CN(C(=O)c1cccc([N+](=O)[O-])c1)C1CCCCC1)Nc1ccc(Cl)c([N+](=O)[O-])c1	–	13.3 µM (active)
CCOC(=O)c1nnn(-c2nonc2N)c1-c1ccc(Br)cc1	–	2.66 µM (active)
Cc1ccc(S(=O)(=O)NC[C@H]2O[C@H](Cc3cc(-c4cccc(O)c4)on3)CC[C@@H]2O)cc1	-18.8% (inactive)	–
Cc1noc(-c2cccs2)c1C(=O)NC(C)c1cccc2ccccc12 (configuration not stated)	–	0.668 µM (active)
Cc1nn2c(c1-c1ccccc1Oc1ccccc1)N(C(=O)Cc1cccc(F)c1)CCC2	-17.3% (inactive)	–
CCc1noc(-c2cccn3c(CNC(=O)c4cccc(F)c4)nnc23)n1	-0.302% (inactive)	–
CCOC(=O)c1c(C)[nH]c(C)c1S(=O)(=O)N1CCCC(C(=O)N2CCN(c3cc(C)ccc3C)CC2)C1 (configuration not stated)	-90.8% (inactive)	–
O=C(Nc1ccccc1C(F)(F)F)c1cc(-c2ccccc2O)on1	–	2.99 µM (active)
O=C(c1ccc2[nH]ncc2c1)N1CCOCC12CCN(CCCc1ccccc1)CC2	-9.68% [at 43.1 µM] (inactive)	–
COc1ccc(-c2ccccc2NC(=O)C2CCCN(Cc3c(O)cccc3OC)C2)cc1 (configuration not stated)	–	2.11 µM (active)
C/C(=N\NC(=O)c1cccc(Br)c1)c1ccccn1	–	4.73 µM (active)
O=C(NCc1ccncc1)[C@@H]1C[C@@H](c2ccc(F)cc2)N(Cc2ccccc2)C1	-28.6% [at 43.1 µM] (inactive)	–
Fc1cc(F)cc(Cc2nc3nccc(-c4cccs4)n3n2)c1	-9.69% (inactive)	–
CCOC(=O)c1[nH]c(C)c(CCC(=O)N2CCN(c3cc(C)ccc3C)CC2)c1C	–	1.33 µM (active)

SMILES	activity change, negative = inhibition	Potency
CCOC(=O)c1nnn(-c2nonc2N)c1-c1ccc(OC)cc1	–	5.31 µM (active)
C#Cc1ccc(C(=O)Nc2ccc(N3CCC(C)CC3)c(C(N)=O)c2)cc1	–	6.68 µM (active)
CCCNCC(O)COc1ccccc1C(=O)CCc1ccccc1 (configuration not stated)	–	0.842 µM (active)
CC(C)[C@@H]1CN(C(=O)CCn2ccc(=O)[nH]c2=O)C[C@H]1NS(C)(=O)=O	59.1% (inactive)	–
CC(C)(C)Nc1nc(NC(C)(C)C)nc(-n2ccnc2)n1	–	4.73 µM (active)
CCC(=O)N1CCc2cc(Br)cc(S(=O)(=O)C3(C(=O)OC)CC3)c21	–	3.76 µM (active)
CCc1ccc(NC(=O)CSc2nc3n[nH]c(C)c3c(=N)n2-c2ccc(C)cc2)cc1	–	6.68 µM (active)
O=C(CSc1nc(Nc2ccccc2)nc(N2CCOCC2)n1)Nc1cc(Cl)ccc1O	–	2.37 µM (active)
Cc1cnc(CC2CCN(S(=O)(=O)c3ccccc3)CC2)n1Cc1ccccc1	–	5.31 µM (active)
O=C(c1cccs1)c1cn(CCOc2ccc(Cl)cc2)c2ccccc12	–	5.96 µM (active)
NNC(=O)CN1C(=O)Nc2ccc(Cl)cc2C1c1ccccc1 (configuration not stated)	35.4% (inactive)	–
CS(=O)(=O)N1CCC(C2CCN(C(=O)Cc3ccc(Cl)cc3)C2)CC1 (configuration not stated)	-3.31% (inactive)	–
O=C(NC1C[C@H]2CC[C@@H](C1)N2C(=O)c1ccco1)c1ccncc1 (some centres not stated)	20% (inactive)	–
CC(C)(C)c1ccc(CN(Cc2ccccc2)C(c2ccccn2)c2nnnn2C(C)(C)C)cc1 (configuration not stated)	–	4.73 µM (active)
CCOC(=O)C1CCN(C(=O)c2cc3c(n2C)CCN(Cc2ccccc2)C3)CC1	–	10.6 µM (active)
CCOC(=O)c1nnn(-c2nonc2N)c1-c1ccc(C)cc1	–	5.31 µM (active)
O=C(Cn1c(=O)n(Cc2ccc(C(=O)NCc3ccc4c(c3)OCO4)cc2)c(=O)c2ccccc21)Nc1cccc(Cl)c1	–	5.96 µM (active)
COc1ccccc1Cc1nc2ccccc2nc1SCC(=O)NCc1ccccc1Cl	–	2.11 µM (active)
O=C1CC(c2ccccc2)N(C(=O)CNC(=O)c2ccc3[nH]ccc3c2)CCCCCN1 (configuration not stated)	–	15 µM (active)
COc1ccccc1N1CCN(CCCNC(=O)c2cnn(-c3ccccc3Cl)c2C2CCN(C(=O)OC(C)(C)C)CC2)CC1	–	2.37 µM (active)
O=c1c2ccccc2nc(/C=C/c2cc(Br)ccc2O)n1CCCO	–	9.44 µM (active)
CC(=O)Nc1cccc(-c2cn(C)c(=O)n3cc(COc4ccccc4)nc23)c1	-5.26% [at 43.1 µM] (inactive)	–
CC1CCN(c2nc3ccc(C(=O)O)cc3s2)CC1	68.3% (inactive)	–
CCOc1ccc(CC(=O)N2CCC[C@H]2c2nc(-c3ccc(C)cc3)no2)cc1	22.8% (inactive)	–
O=c1c2c([nH]c3ccc(Br)cc13)CCCC2	–	6.68 µM (active)

SMILES	activity change, negative = inhibition	Potency
CCOC(=O)c1nnn(-c2nonc2N)c1-c1ccc(Cl)cc1	–	5.31 µM (active)
COc1ccc(-c2ccc(SCc3ccccn3)nn2)cc1OC	-0.343% (inactive)	–
CC(C)CN1C(=O)c2cccn2CC1CNC(=O)c1ccccc1 (configuration not stated)	11.3% (inactive)	–
COc1cc(-c2nc(-c3ccccc3)c(-c3ccc(Br)cc3)[nH]2)cc(OC)c1O	–	2.11 µM (active)
c1ccc(-c2noc(-c3cncnc3NC3CCCCCC3)n2)cc1	23.1% (inactive)	–
CCOc1ccccc1C(=O)N1CC(=O)Nc2ccc(Cl)cc2C1c1ccccc1 (configuration not stated)	–	9.44 µM (active)
CC1(COc2cccnc2)COc2ccc(C(=O)NCc3ccc(F)cc3)cc2N1 (configuration not stated)	29.9% [at 43.1 µM] (inactive)	–
COc1ccc(CN[C@@H]2C=C[C@@H](c3c(C)nn(-c4ccc(OC)cc4)c3C)C2)cc1	–	4.85 µM (active)
Cc1ccc(CN2COc3cc(C)c4c(oc(=O)c5ccccc54)c3C2)cc1	–	1.33 µM (active)
Cc1onc(-c2ccc(Cl)cc2)c1-c1ccnn1S(=O)(=O)c1cccc(C(F)(F)F)c1	–	4.73 µM (active)
COc1ccc(-n2nc(C3CCN([S+](=O)([O-])c4cccc(C(F)(F)F)c4)CC3)[nH]c2=O)cc1	0% (inactive)	–
CN1CCCN(C(=O)C2CCCO2)c2ccccc21 (configuration not stated)	-0.486% (inactive)	–
COc1ccc(CNC(=O)C2CCN(c3nc(-c4ccccc4)nc4c3CCC4)CC2)cc1	–	7.5 µM (active)
COc1ncccc1-c1nc(-c2c(C)noc2C)cc2c1cc(-c1ccccc1)n2C	–	13.7 µM (active)
CCc1cccc(OC2CN(C(=O)C3CCCN(CC(N)=O)C3)C2)c1 (configuration not stated)	47.6% (inactive)	–
O=C(Nc1ccc(Nc2ccncc2)cc1)c1ccc(Nc2ccnc3ccc([N+](=O)[O-])cc23)cc1	–	0.75 µM (active)
CC(C)c1cccc(NC(=O)c2ccc(CN3C(=O)NC4(CCOCC4)C3=O)cc2)c1	-0.362% (inactive)	–
CCOC(=O)c1ccc(NC2=CC(c3ccc(O)c(OCC)c3)N(c3ccc(C(=O)OCC)cc3)C2=O)cc1 (configuration not stated)	–	3.35 µM (active)
O=C(O)c1ccc(C2SCC(=O)N2Cc2ccco2)cc1 (configuration not stated)	2.49% (inactive)	–
COc1ccc(C(=O)N2CCN(C(=O)C3CCCCC3)C[C@@H]2C(=O)N[C@H]2CCCNC2=O)cc1	68.6% (inactive)	–
COc1ccc(-c2c3c(nc4sc(C(=O)Nc5ccc(F)cc5)c(N)c24)CC(C)(C)CC3=O)cc1	–	0.944 µM (active)
O=C(CN1CCN(S(=O)(=O)N2CCCC2)CC1)NCc1ccccc1F	35.8% (inactive)	–

Reference: PubChem BioAssay AID1347416 (National Center for Advancing Translational Sciences (NCATS), 2020)
